According to paper PMC13494018:
Values without a mark were called inactive. No rule for the calls is given here.

Target: VTCN1, Q7Z7D3
Sequence (Q7Z7D3 whole entry): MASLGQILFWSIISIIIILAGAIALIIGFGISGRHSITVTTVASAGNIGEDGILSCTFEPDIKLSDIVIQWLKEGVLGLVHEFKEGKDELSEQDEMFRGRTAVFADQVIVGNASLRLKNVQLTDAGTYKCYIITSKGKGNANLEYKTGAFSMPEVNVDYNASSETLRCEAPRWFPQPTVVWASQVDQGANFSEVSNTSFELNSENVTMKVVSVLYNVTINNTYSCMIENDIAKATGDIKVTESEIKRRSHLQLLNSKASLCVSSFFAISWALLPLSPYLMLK

Row | Binder | binding in a display sort
1 | design_601_c3fd07b4-2f34-4ad8-bd4e-2749faf628eb_475_dldesign_0_cycle1_af2pred (protein) DEFTEKAKEFAEEVKKKSKELVAKAEAGDAETAKEKRKEAVKLLSEAFSLSVKAKKESKEAYEYMKEAEEIASDAVIKISEIEKKKAA | not found
2 | design_601_c3fd07b4-2f34-4ad8-bd4e-2749faf628eb_83_dldesign_0_cycle1_af2pred (protein) NEEAKKAYEKAKKVIEKVLKLAKENPELAEAEEQAKKALEKAEEGLKKGDVGLTESALTRAEHLLEVAEAKIAA | not found
3 | design_601_c3fd07b4-2f34-4ad8-bd4e-2749faf628eb_1384_dldesign_0_cycle1_af2pred (protein) SKIELLKKAAEYVEEAAKLAKEGGRVSDVIKLLQKAYELAKKAGDEETAKLIKEAAFAVPDPEKAYKLLKEAAERLKEKAKKLE | not found
4 | design_601_c3fd07b4-2f34-4ad8-bd4e-2749faf628eb_334_dldesign_0_cycle1_af2pred (protein) DPASEEAKKLADKMRTAQRLFKQAGLALKEGKRDVDAVAEGYALAKEADPEFAEALEEALKKSVGEEKGTALIEEAKALAKAKAAA | not found
5 | design_601_c3fd07b4-2f34-4ad8-bd4e-2749faf628eb_352_dldesign_0_cycle1_af2pred (protein) AKEDQEASSEMMRYLTKAGKLAKEIGEEEYEKALKEREKVLELSVEDPKKGLEAAKEVLKEYEEKYKKAEEEKKA | not found
6 | design_601_c3fd07b4-2f34-4ad8-bd4e-2749faf628eb_648_dldesign_0_cycle1_af2pred (protein) GTEEALERVRRGAERARRLLDEARKYGADKEKVDALTKEADEALAAAEENPEKAPEYLKRIAEISAEAAELRAEAFAKK | not found
7 | design_601_c3fd07b4-2f34-4ad8-bd4e-2749faf628eb_461_dldesign_0_cycle1_af2pred (protein) SAEEEAKKLLEEVKKAMSAANFAMAEDLEEGEKAWEEAKKKAKELLEKAEKLNKEEAKKVKEAVEKGEKTYKRIKKDHEEAEKRAKER | not found
8 | design_601_c3fd07b4-2f34-4ad8-bd4e-2749faf628eb_592_dldesign_0_cycle1_af2pred (protein) SSADILREYRRALQEATKAAAAADPANKEEILKEGAKAREEVVDAFSESDELGKKTAEEQLAKIKARKKAAE | not found
9 | design_601_c3fd07b4-2f34-4ad8-bd4e-2749faf628eb_821_dldesign_0_cycle1_af2pred (protein) EAAAAAAAGEEARRLTRKRLERAEEAEKTKSPLQAANAWLAASEFARHAAEALAKNYPSATETIAELRALAEEAEAKAKELL | not found
10 | design_601_c3fd07b4-2f34-4ad8-bd4e-2749faf628eb_503_dldesign_0_cycle1_af2pred (protein) AEKAIGNAHAYKNILKSEAEWSKKLPLEERKKRLKELVEEIAKIAAEAGEEVAEKFRKEAEAFAEEALKKQEEE | not found
11 | design_601_c3fd07b4-2f34-4ad8-bd4e-2749faf628eb_190_dldesign_0_cycle1_af2pred (protein) SMEGQELKDKAVDALGDAHLLKIKGKEIDPEIVKIAEKAEEAAKKALKLIKEGNLEEAKEELEKAEELVKKAKELLKKKE | not found
12 | design_601_c3fd07b4-2f34-4ad8-bd4e-2749faf628eb_877_dldesign_0_cycle1_af2pred (protein) NEKAKEALKENKEAAELARKLAKEGIAPEEAARLAQKLQETAAVMKMADKVPKETLEEAIKEGKKAAEEVKKLAKA | not found
13 | design_601_c3fd07b4-2f34-4ad8-bd4e-2749faf628eb_419_dldesign_0_cycle1_af2pred (protein) GKEELLKKAKKAMEETKKAIKEGKKLIKEGASKEELEKAAEELRKKAKEVRELGKELPELKPEAAKVAQEAYETAAELDVEAKKK | not found
14 | design_601_c3fd07b4-2f34-4ad8-bd4e-2749faf628eb_1417_dldesign_0_cycle1_af2pred (protein) EEEKLKEAAKRLHEAREKTNEAEQKLKLEGKKNAEELKKELEAAAKVAKAVAEEVKANPEYAKIAETLAKRAEKAAQEA | not found
15 | design_601_c3fd07b4-2f34-4ad8-bd4e-2749faf628eb_72_dldesign_0_cycle1_af2pred (protein) AAAAAAKKAEADATQLDLIAKSTEAIKDKVSPETVADVFAPAAAAYEKAAKLWSGNPAKAAEFKAKAKEMKAKYEKAKKEAE | not found
16 | design_601_c3fd07b4-2f34-4ad8-bd4e-2749faf628eb_587_dldesign_0_cycle1_af2pred (protein) NEEKAKTALSEGNAYYRMALDAVKIGVKKEDVLALIDEAEKYFEKAAELYKDNPEKAKKIKELGKEKTEEARKALEEA | not found
17 | design_601_c3fd07b4-2f34-4ad8-bd4e-2749faf628eb_731_dldesign_0_cycle1_af2pred (protein) AEAKKELTEEVFEALEYRNEIERKDPELGKKARELLRKAFEEGRKLIKADPEEGTKKAAEIVKKVREEIKKLAE | not found
18 | design_601_c3fd07b4-2f34-4ad8-bd4e-2749faf628eb_257_dldesign_0_cycle1_af2pred (protein) VELAKEMKKLIAEAARAAKEDPKKAAKLLKEAAKKAKEIGEIAEPAAKLLEEAAKLLEEGPEKAPEAATLLSEARAEANYVIKSLEL | not found
19 | design_601_c3fd07b4-2f34-4ad8-bd4e-2749faf628eb_1122_dldesign_0_cycle1_af2pred (protein) MEEEKIRKRQAELLKEEAEKEMAAAKASTDAAEAANLGLFARQLYRSAAKIDKENKEEYLKLAEKAEEETKAIVAAKKAA | not found
